# Source: PubChem BioAssay (National Center for Advancing Translational Sciences (NCATS))
# DT40 TDP1 no CPT: qHTS for Inhibitors of human tyrosyl-DNA phosphodiesterase 1 (TDP1): qHTS in cells in absence of CPT; Potency, µM (titrated, usually from 46.2 µM), for the others: top-dose activity change, negative = growth inhibition, hits mostly inhibitors; 420,000 tested, 15% active; AID 686978, 2013; DT40 Tdp1-/- hTDP1 cells, no CPT, ATP luminescence, 48 h; also: nearly all actives have a fitted effect of over 55% in size
#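 Cells were dispensed at 400 per well, compounds added by pin tool, plates incubated ≥48 hr at 37 °C, then CellTiter-Glo added for 30 min at room temperature before luminescence reading. Line: DT40 Tdp1-/- complemented with hTDP1; camptothecin omitted.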
# RORg inh: qHTS for inhibitors of ROR gamma transcriptional activity | 310,000 tested, 5.4% active | Potency, µM (titrated, usually from 53.6 µM), for the others: top-dose activity change, negative = inhibition, usual class: inhibitors | Nuclear receptor ROR-gamma (Mus musculus), P51450 | Drosophila S2 Gal4-RORgamma UAS-luciferase reporter, 20 h; also: nearly all actives have a fitted effect of over 60% in size
# Target sequence (P51450 whole entry, looked up, the tested form may be a part): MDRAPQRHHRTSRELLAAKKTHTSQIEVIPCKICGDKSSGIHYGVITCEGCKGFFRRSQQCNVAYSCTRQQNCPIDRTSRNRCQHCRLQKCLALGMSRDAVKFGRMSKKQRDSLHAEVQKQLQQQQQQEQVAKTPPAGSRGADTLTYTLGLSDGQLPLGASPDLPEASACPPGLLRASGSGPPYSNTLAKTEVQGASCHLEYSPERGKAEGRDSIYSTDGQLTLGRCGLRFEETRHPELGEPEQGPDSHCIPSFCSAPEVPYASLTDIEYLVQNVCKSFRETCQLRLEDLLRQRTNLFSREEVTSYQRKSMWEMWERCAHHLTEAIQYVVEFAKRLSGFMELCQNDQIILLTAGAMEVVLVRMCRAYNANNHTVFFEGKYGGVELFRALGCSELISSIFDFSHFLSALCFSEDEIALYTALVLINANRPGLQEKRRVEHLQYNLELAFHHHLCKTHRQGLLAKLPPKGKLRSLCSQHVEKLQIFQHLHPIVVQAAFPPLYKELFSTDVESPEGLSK
#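 Read-out: Photinus luciferase luminescence; inhibitors lower reporter signal. Insect Schneider cells with Gal4-ROR gamma fusion under metallothionein promoter, UAS reporter; 700 uM final copper sulfate induction, 20 hr, ambient temperature.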
# TDP1 inh: qHTS Assay for Inhibitors of Tyrosyl-DNA Phosphodiesterase (TDP1); 350,000 tested, 0.28% active; recombinant TDP1, AlphaScreen DNA substrate cleavage; Tyrosyl-DNA phosphodiesterase 1 (Homo sapiens), Q9NUW8; Potency, µM (top dose mostly 130 µM), for inactives: top-dose activity change, negative = inhibition, actives largely listed as inhibitors; also: nearly all actives have a fitted effect of over 40% in size
#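 Tdp1 1 nM final; 15 min RT w/ cpd; substrate 15 nM, 5 min; beads 10 ug/ml, 10 min; AlphaScreen read. Neg ctrl: no enzyme.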
# DT40 TDP1 CPT: qHTS for Inhibitors of human tyrosyl-DNA phosphodiesterase 1 (TDP1): qHTS in cells in presence of CPT. chicken DT40 Tdp1-/-;hTDP1 cells + 20 nM CPT, ATP luminescence, 48 h. Potency, µM (doses to about 46.2 µM), for inactives: at the top dose activity change, negative = growth inhibition, most hits filed as inhibitors. 420,000 tested, 12% active; also: nearly all actives have a fitted effect of over 55% in size
#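 Chicken DT40 Tdp1-/- cells complemented with human TDP1, 400 cells/well, exposed to compounds plus 20 nM camptothecin for at least 48 h at 37 C; viability read as ATP content by CellTiter-Glo luminescence.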
# Gal4-VP16 FLuc: VP16 counterscreen qHTS for inhibitors of ROR gamma transcriptional activity | 310,000 tested, 3.5% active | Drosophila S2 Gal4-VP16 UAS-luciferase, luminescence, 20 h | AID 2546, 2010 | Potency, µM (doses to about 53.6 µM), for the others: at the top dose activity, negative = inhibition, hits mostly inhibitors;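 also: Gal4-VP16 expression switched on by copper sulfate through the metallothionein promoter; nearly all actives have a fitted effect of over 50% in size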
# * hit, by the source's call; ? = inconclusive; · = not tested or not shown; ! = not active in a repeat; [ ] = remark or other dose. In the library only some 19% were active in any assay of this set; here they are far more common. Calls follow the shape of the dose curve; as a rule, active = well fitted curve in the direction sought with a large enough effect; inconclusive = small, poorly fitted or top-dose-only effect, or another doubt; inactive = no such curve, though single readings can be large; an effect the other way counts as inactive or inconclusive. % is scaled to controls: 0 for no effect and ±100 for the full control effect; potency is read from the fitted curve at half-maximal effect.
SMILES,DT40 TDP1 no CPT,RORg inh,TDP1 inh,DT40 TDP1 CPT,Gal4-VP16 FLuc
CCCn1c(C)c(C(=O)c2ccc3ccccc3c2)c2ccccc21,·,·,-10%[56.1 µM],·,·
CCCCOP(=O)(CN1CCOCC1)OCCCC,-12%,16%,0%,-30%,-2%
CC1(C)S[C@@H]2[C@H](N)C(=O)N2[C@H]1C(=O)O,-5%[9.04 µM],·,·,-8%[9.04 µM],·
O=c1c2ccccc2nc(Cc2ccccc2)n1-c1ccccc1O,-20%,24%,2%,-6%,-6%
Cc1cccc(-n2c(/C=C/c3ccc([N+](=O)[O-])o3)nc3ccccc3c2=O)c1,4.6µM*,19%,0%,3.3µM*,?
Cc1ccsc1C(=O)C1CCCN(Cc2cccn2-c2ccccn2)C1 (centres undefined),?,-7%,3%,21µM*,8%
CC1=C(O)C(=O)C=C2C1=CC=C1C2(C)CCC2(C)C3CC(C)(C(=O)O)CCC3(C)CCC12C (centres undefined),1µM*,·,·,1.3µM*,·
COCCNC(=S)N1Cc2ccccc2-n2nncc2C1,-14%,·,·,-8%,·
O=c1[nH]c(O)c(C=Nc2ccc(F)c(Cl)c2)c(=O)[nH]1,17%,13%,·,-4%,-5%
COc1cc2c3cc1Oc1c(OC)c(OC)cc4c1[C@@H](Cc1ccc(O)c(c1)Oc1ccc(cc1)C[C@@H]3N(C)CC2)N(C)CC4,-22%,0%,10%,?,-1%
C[C@]12CC[C@H]3[C@@H](CCC4=CC(=O)CC[C@@]43C)[C@@H]1CC[C@@H]2O,-24%,17%,1%,-22%,-10%
COC(=O)C(O)(c1ccc(NC(=O)c2ccccc2)cc1)C(F)(F)F (centres undefined),-18%,10%,·,4%,-5%
COP(=O)(OC)O/C(=C\Cl)c1cc(Cl)c(Cl)cc1Cl,·,-15%,9%,·,?
C=CCn1c(O)c(/C(C)=N/NC(=S)Nc2ccccc2)c(=O)[nH]c1=O,?,-14%,·,?,7%
Oc1cccc[c]1[Hg][Cl],0.15µM*,1.6µM*,·,0.19µM*,3.5µM*
COc1cc(C(=O)NC(=S)N2C[C@H]3C[C@H](C2)c2cccc(=O)n2C3)cc(OC)c1OC,-29%,-42%,·,-1%,-5%
CN(C)C1(CNC(=O)Cc2ccccc2F)CCCCC1,-1%,-22%,·,-6%,2%
OCCCBr,0%[92.5 µM],-15%,3%,5%[92.5 µM],1%
CN1CCc2cccc(Cl)c2CC1,3%,·,4%,-7%,·
CC(C)CN1CC[C@@]2(CCCN(C(=O)c3ccncc3)C2)C1,0%,0%,·,14%,-10%
CC12CCC3C(CCC4(O)CC(O)CCC34C=NO)C1(O)CCC2C1=COC(=O)C1 (centres undefined),8.2µM*,·,·,16µM*,·
C#CCOc1ccc2c(c1)c(C(C)=O)c(C)n2Cc1ccccc1,?,?,0%,-30%,-1%
O=C(Nc1ccc(Br)cc1C(=O)c1ccccc1)c1ccccc1,?,·,1%[12.3 µM],?,·
N#Cc1cc2c(nc1SCC(=O)Nc1ccc(OC(F)(F)F)cc1)C1CCN2CC1,18µM*,·,2%,?,·
O=C(c1cccc(Cl)c1)C1CCCN(Cc2cccc3cnccc23)C1 (centres undefined),21µM*,7.1µM*,·,?,-28%
SMILES,DT40 TDP1 no CPT,RORg inh,TDP1 inh,DT40 TDP1 CPT,Gal4-VP16 FLuc
CC(=O)OC1CC(OC2C(O)CC(OC3C(O)CC(OC4CCC5(C)C(CCC6C5CCC5(C)C(C7=CC(=O)OC7)C(O)CC65O)C4)OC3C)OC2C)OC(C)C1OC1OC(CO)C(O)C(O)C1O (centres undefined),1.8µM*,·,·,1.5µM*,·
CCCCCc1nc2c(c(=O)c3ccccc3n2C)c(=O)n1C1CCCCCC1,18µM*,-23%,3%,21µM*,?
Cc1ccc(-c2nc3ccccc3c(=O)n2-c2ccc(O)cc2)cc1,4.1µM*,?,5%,2.6µM*,-1%
COc1cc2cc(c1Cl)N(C)C(=O)CC(OC(=O)C(C)N(C)C(C)=O)C1(C)OC1C(C)C1CC(O)(NC(=O)O1)C(OC)C=CC=C(C)C2 (centres undefined),0.13µM*,·,·,0.046µM*,·
COc1ccccc1C1Nc2ccccc2-n2c(-c3ccccc3)c3c(=O)n(C)c(=O)n(C)c3c21 (centres undefined),6.5µM*,·,6%,-102%,·
CC(C)(C)OC(=O)C(Br)CCBr (centres undefined),·,10%,6%,·,19%
Cc1oc2cc3oc(=O)c(CCC(=O)N4CCCCC4)c(C)c3cc2c1C,23µM*,·,9%,12µM*,·
Cc1cc(C=C2C(=O)N(C)C(=S)N(C)C2=O)c(C)n1-c1cccnc1,?,8%,1%,?,0%
CN1CCCN(C(=O)COc2ccc(F)cc2F)CC1,16%,10%,0%,18%,-15%
CCOC(=O)[C@]12Cc3cc(Cl)ccc3[C@H]1N(CC(=O)OC)C(=O)c1ccccc12,4.1µM*,·,·,9.2µM*,·
CCN(CC)C(=O)Cn1cc(C=C2C(=O)N(C)C(=O)N(C)C2=O)c2ccccc21,-5%,-19%,·,13%,0%
CCOc1cccc(CC(=O)NCc2ccc3c(c2)CCN3C(=O)c2cccc(C)c2)c1OCC,21µM*,·,4%,21µM*,·
C/C(=N\N(C)c1ccccc1)c1c(O)[nH]c(=O)[nH]c1=O,-23%,11%,8%,-8%,-3%
Cn1cc(C(=O)OCC(=O)NC2CCCCC2)c2ccccc21,-16%,·,0%,-15%,·
C[C@H]1O[C@@H](O[C@H]2[C@@H](O)C[C@H](O[C@H]3[C@@H](O)C[C@H](O[C@H]4CC[C@@]5(C)[C@H](CC[C@@H]6[C@@H]5CC[C@]5(C)[C@@H](C7=CC(=O)OC7)CC[C@]65O)C4)O[C@@H]3C)O[C@@H]2C)C[C@H](O)[C@@H]1O,0.3µM*,1.6µM*,5%,0.3µM*,-12%
CCCCNS(=O)(=O)c1ccc(OCC(=O)N2CCN(Cc3ccc4c(c3)OCO4)CC2)cc1,?,-8%,7%,10µM*,5.6µM*
CC(=O)c1ccc(N2CCN(S(=O)(=O)c3cc(-c4onc(C)c4C)ccc3C)CC2)cc1,9.2µM*,·,3%,8.2µM*,·
c1cnc(OCCN2CC2)cn1,13µM*,·,·,8.2µM*,·
